This is a sample that favours compounds with a hit; in the whole collection about 3.4% have one here.
FBW7 activator: human FBW7 E3 ligase activation, primary screen | hit rate 0.13% among 650,000 | normalized activity (activation), % at 26.1 µM | AlphaScreen FBW7–phospho-cyclin E peptide binding, activator screen | Q969H0; in the data active means normalized activity above about 1.9%;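 further: purified mutant Fbw7 with reduced substrate affinity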
Target sequence (Q969H0 whole entry, looked up): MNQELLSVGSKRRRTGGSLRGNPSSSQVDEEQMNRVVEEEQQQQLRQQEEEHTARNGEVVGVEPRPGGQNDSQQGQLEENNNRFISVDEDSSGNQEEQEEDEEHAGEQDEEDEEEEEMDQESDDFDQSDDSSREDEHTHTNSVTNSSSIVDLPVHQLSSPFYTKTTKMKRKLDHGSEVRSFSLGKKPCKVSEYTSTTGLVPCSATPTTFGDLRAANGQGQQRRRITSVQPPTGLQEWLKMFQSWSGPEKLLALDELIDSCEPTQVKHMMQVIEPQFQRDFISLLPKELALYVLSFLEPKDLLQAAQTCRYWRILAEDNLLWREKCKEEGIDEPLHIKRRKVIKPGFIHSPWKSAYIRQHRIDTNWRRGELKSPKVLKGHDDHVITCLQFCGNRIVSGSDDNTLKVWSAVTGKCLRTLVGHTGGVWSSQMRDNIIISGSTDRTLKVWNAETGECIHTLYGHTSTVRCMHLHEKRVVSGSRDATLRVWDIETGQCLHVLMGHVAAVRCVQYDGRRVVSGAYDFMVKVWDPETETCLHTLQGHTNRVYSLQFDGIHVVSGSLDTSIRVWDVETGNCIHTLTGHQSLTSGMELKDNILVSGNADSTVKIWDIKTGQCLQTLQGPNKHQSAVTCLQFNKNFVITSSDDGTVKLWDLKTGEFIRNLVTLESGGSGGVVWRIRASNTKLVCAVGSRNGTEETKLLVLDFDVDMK
MITF inh: inhibitors of human MITF. O75030. AlphaScreen MITF homodimerization, bead proximity signal. hit rate 0.91% among 650,000. inhibition, % at 2.6 µM; in the data active means inhibition above about 50%;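 further: 0% = vehicle wells with protein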
TEAD-YAP inh: TEAD-YAP interaction inhibition. HEK-TIYL cells, TEAD-Gal4/YAP UAS-luciferase luminescence. inhibition, % at 9.12 µM. hit rate 1.4% among 640,000. AID 1259422; in the data active means inhibition above about 32%;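 further: 0% = median of test compound wells and 100% = reference inhibitor wells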
GPR151 ag: activates the human receptor GPR151 | Q8TDV0 | PathHunter beta-arrestin GPR151 cells, luminescence | activation, % at 11.2 µM | hit rate 1% among 650,000 | AID 1508602; in the data active means activation above about 4.9%;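 further: 0% = median of compound wells and 100% = cells with positive control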
MITF inh conf: human MITF inhibition, confirmation; shares compounds with MITF inh; AlphaScreen MITF homodimerization, biotin/His-MITF beads; inhibition, % at 2.6 µM; hit rate 16% among 4,700;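 active means inhibition above a cutoff derived from the DMSO control wells, cut at about 28% in these data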;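 further: 0% = MITF dimer wells with DMSO only; inhibitors lower the bead chemiluminescence by keeping MITF from dimerizing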
AS interf DR: AlphaScreen optical interference, dose response counter-screen. shares compounds with MITF inh. AlphaScreen optical interference counterscreen, cell-free. IC50, µM. hit rate 6% among 480. AID 1259373; call rule not given here
AS interf ctr: optically interferes with AlphaScreen signal | LysRS AlphaScreen counterscreen, signal interference, triplicate | hit rate 7.6% among 4,700 | inhibition, % at 2.6 µM | shares compounds with MITF inh;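 active means inhibition above a cutoff derived from the DMSO control wells, cut at about 30% in these data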
The depositor's hits bear a star.

Screening O=[N+]([O-])c1ccccc1S(=O)(=O)N1CCN(C2CCN(Cc3ccccc3)CC2)CC1 returned FBW7 activator 0, MITF inh 74*, TEAD-YAP inh -5, GPR151 ag 1, MITF inh conf 6 and AS interf ctr 15.
`NC(=O)c1cccc(-c2cccs2)c1` gave FBW7 activator 0, MITF inh 66*, TEAD-YAP inh -12, GPR151 ag 0, MITF inh conf 57*, AS interf DR >6.7 and AS interf ctr 11.
`FC(F)(F)c1ccccc1CN1CCN(Cc2cccnc2)CC1` gave FBW7 activator 0, MITF inh 83*, TEAD-YAP inh -1, GPR151 ag 1, MITF inh conf 10 and AS interf ctr 22.
O=C(C1CCCN1S(=O)(=O)c1cccc2cccnc12)N1CCc2ccccc21 (configuration not stated) was read as FBW7 activator 0, MITF inh 73*, TEAD-YAP inh 8, GPR151 ag 1, MITF inh conf -18 and AS interf ctr -4.
COc1ccc(CN2CCN(Cc3cc(OC)c(OC)cc3OC)CC2)cc1 was read as FBW7 activator 0, MITF inh 76*, TEAD-YAP inh 0, GPR151 ag 1, MITF inh conf 10 and AS interf ctr 19.
For c1ccc(N2CCN(C3CCN(Cc4ccccn4)CC3)CC2)cc1 the results were FBW7 activator 0, MITF inh 54*, TEAD-YAP inh -3, GPR151 ag 1, MITF inh conf 4 and AS interf ctr 7.
`Cc1ccc(-n2ncc3c(SCC(N)=O)ncnc32)c(C)c1` gave FBW7 activator 0, MITF inh 11, TEAD-YAP inh -6 and GPR151 ag 0.
Cc1noc(C)c1-c1cc(NCc2nc3ccccc3[nH]2)nc(N)n1 was read as FBW7 activator 0, MITF inh -3, TEAD-YAP inh -10 and GPR151 ag 1.
Screening COc1ccc(C(=O)Nc2cc(C(=O)N(C)Cc3ccccc3)ccc2N2CC3CC(C2)c2cccc(=O)n2C3)cc1 (configuration not stated) returned FBW7 activator 0, MITF inh 87*, TEAD-YAP inh -5, GPR151 ag -1, MITF inh conf 13 and AS interf ctr -6.
`COc1ccc(N(C2=NCCCS2)S(=O)(=O)c2ccc(OC)cc2)cc1` gave FBW7 activator 0, MITF inh 56*, TEAD-YAP inh 5, GPR151 ag 0, MITF inh conf -12 and AS interf ctr -4.
COc1ccc(C(=O)N2CCN(C3CCCC(C)C3)CC2)cc1 (configuration not stated) was read as FBW7 activator 0, MITF inh 52*, TEAD-YAP inh 7, GPR151 ag 1, MITF inh conf 4 and AS interf ctr 11.
Screening CC(=O)Nc1ccc(NC(=O)CSc2ccc(-c3ccccn3)nn2)cc1 returned FBW7 activator 0, MITF inh 83*, TEAD-YAP inh 5, GPR151 ag -3, MITF inh conf 83* and AS interf ctr 100*.
O=C(NC1CCCCCCCCCCC1)c1ccc([N+](=O)[O-])cc1Cl was read as FBW7 activator 0, MITF inh -13, TEAD-YAP inh -13 and GPR151 ag 1.
`O=c1ccc(-c2cccs2)nn1C[C@H]1CCCN1S(=O)(=O)C1CCS(=O)(=O)C1` (some centres not stated) gave FBW7 activator 0, MITF inh -8, TEAD-YAP inh -9 and GPR151 ag 1.
Screening C/C(=N\Nc1ccc(S(=O)(=O)O)cc1)c1cccc(Br)c1 returned FBW7 activator -1, MITF inh 56*, TEAD-YAP inh -7, GPR151 ag 0, MITF inh conf 38*, AS interf DR >6.5 and AS interf ctr 12.
O=C(CCN1C(=O)C2C3C=CC(CC3)C2C1=O)NCc1ccco1 (configuration not stated) was read as FBW7 activator 0, MITF inh -9, TEAD-YAP inh 2 and GPR151 ag 2.
Screening O=S(=O)(c1ccc(NC(=S)N/N=C/c2cccc(F)c2)cc1)N1CCOCC1 returned FBW7 activator 0, MITF inh 0, TEAD-YAP inh -2 and GPR151 ag 0.
CC(C)c1ccc(OCCOCCN2CCN(C)CC2)cc1 was read as FBW7 activator 0, MITF inh 59*, TEAD-YAP inh -3, GPR151 ag -2, MITF inh conf 11 and AS interf ctr 31*.
Screening COc1ccc(OC)c(CN2CCN(Cc3ccccc3[N+](=O)[O-])CC2)c1 returned FBW7 activator -1, MITF inh 77*, TEAD-YAP inh 5, GPR151 ag 0, MITF inh conf 7 and AS interf ctr 16.
`O=C(NCC(c1cccs1)S(=O)(=O)c1ccc(Cl)cc1)c1ccco1` (configuration not stated) gave FBW7 activator 2, MITF inh 70*, TEAD-YAP inh -3, GPR151 ag 2, MITF inh conf 59*, AS interf DR >6.6 and AS interf ctr -15.
For Cc1cc(NC(=O)C(C)NC2CCCC2)no1 (configuration not stated) the results were FBW7 activator 0, MITF inh 52*, TEAD-YAP inh -3, GPR151 ag 0, MITF inh conf -2 and AS interf ctr 7.
Screening O=C(NCCc1ccc(O)cc1)c1cccc(-c2cccs2)c1 returned FBW7 activator 0, MITF inh 52*, TEAD-YAP inh 4, GPR151 ag 1, MITF inh conf 41*, AS interf DR >6.3 and AS interf ctr 4.
For O=C(c1ccccc1)c1ccc(OCCCCN2CCOCC2)cc1 the results were FBW7 activator 1, MITF inh 48, TEAD-YAP inh -3 and GPR151 ag -2.
For COc1cc(/C=C(\C#N)C(=O)Nc2ccc(Cl)cc2)cc([N+](=O)[O-])c1O the results were FBW7 activator 1, MITF inh 23, TEAD-YAP inh 8 and GPR151 ag -1.
CN1CC(=O)N2CCN(C(=O)c3ccccc3Cl)C[C@@H]2C1=O was read as FBW7 activator 1, MITF inh 54*, TEAD-YAP inh 8, GPR151 ag 0, MITF inh conf -2 and AS interf ctr -4.
Screening O=C(Nc1ccc(-c2cn[nH]c2)cc1)[C@@H]1Cc2ccccc2CN1 returned FBW7 activator 0, MITF inh 13, TEAD-YAP inh -5 and GPR151 ag 0.
`Cc1ccc(CN2CCN(C(=O)c3ccncc3)CC2)cc1` gave FBW7 activator 0, MITF inh 65*, TEAD-YAP inh 1, GPR151 ag 3, MITF inh conf -1 and AS interf ctr -4.
For Cc1ccsc1CCNC(=O)Cc1ccc(NC2=NC3CS(=O)(=O)CC3S2)cc1 (configuration not stated) the results were FBW7 activator 0, MITF inh -5, TEAD-YAP inh -4 and GPR151 ag -1.
For COc1cccc(OC)c1C(=O)N1CCN(Cc2ccccc2C)CC1 the results were FBW7 activator 0, MITF inh 71*, TEAD-YAP inh 1, GPR151 ag -1, MITF inh conf 8 and AS interf ctr -6.

High-throughput results deposited in PubChem by The Scripps Research Institute Molecular Screening Center.
